# From article PMC11006913
# Target: T1, NKX2-6 (Homo sapiens, UniProt A6NCS4 118-204, R150C)
# T1 sequence: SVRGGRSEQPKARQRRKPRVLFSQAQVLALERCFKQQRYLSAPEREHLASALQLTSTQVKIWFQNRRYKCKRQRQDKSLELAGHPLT
# Test: PBM; 200 nM protein, PBS
# Conditions: dsDNA, one strand shown
row,Sequence,binding signal
1,GCGGACCA,"9.48 upbm affinity estimate (log intensity, higher = more binding, comparable within an allelic series)"
2,CAAGAGGG,"10.9 upbm affinity estimate (log intensity, higher = more binding, comparable within an allelic series)"
3,GGCGGGAC,"9.37 upbm affinity estimate (log intensity, higher = more binding, comparable within an allelic series)"
4,CACGCCAG,"9.43 upbm affinity estimate (log intensity, higher = more binding, comparable within an allelic series)"
5,AGGCAGTC,"9.73 upbm affinity estimate (log intensity, higher = more binding, comparable within an allelic series)"
6,ACAGGGGG,"9.27 upbm affinity estimate (log intensity, higher = more binding, comparable within an allelic series)"
7,GCAGCACC,"9.59 upbm affinity estimate (log intensity, higher = more binding, comparable within an allelic series)"
8,CCCGGGGA,"9.42 upbm affinity estimate (log intensity, higher = more binding, comparable within an allelic series)"
9,AACCGCCC,"9.72 upbm affinity estimate (log intensity, higher = more binding, comparable within an allelic series)"
10,GACCTGGC,"9.43 upbm affinity estimate (log intensity, higher = more binding, comparable within an allelic series)"
11,CACAGGCG,"9.43 upbm affinity estimate (log intensity, higher = more binding, comparable within an allelic series)"
12,GTAAGTAC,"11.7 upbm affinity estimate (log intensity, higher = more binding, comparable within an allelic series)"
13,ATACTTGG,"10.8 upbm affinity estimate (log intensity, higher = more binding, comparable within an allelic series)"
14,CGCTCACC,"9.46 upbm affinity estimate (log intensity, higher = more binding, comparable within an allelic series)"
15,CGGGCGGA,"9.09 upbm affinity estimate (log intensity, higher = more binding, comparable within an allelic series)"
16,GATCCGAC,"9.56 upbm affinity estimate (log intensity, higher = more binding, comparable within an allelic series)"
17,CCGTAGCG,"9.34 upbm affinity estimate (log intensity, higher = more binding, comparable within an allelic series)"
18,ATCACCCG,"9.63 upbm affinity estimate (log intensity, higher = more binding, comparable within an allelic series)"
19,ACGGGGTC,"9.58 upbm affinity estimate (log intensity, higher = more binding, comparable within an allelic series)"
20,GAGTCTGC,"9.64 upbm affinity estimate (log intensity, higher = more binding, comparable within an allelic series)"

row,Sequence,binding signal
1,CTCTTGAC,"11.2 upbm affinity estimate (log intensity, higher = more binding, comparable within an allelic series)"
2,CGCCAACC,"9.44 upbm affinity estimate (log intensity, higher = more binding, comparable within an allelic series)"
3,CCCAGGGG,"9.24 upbm affinity estimate (log intensity, higher = more binding, comparable within an allelic series)"
4,AGAGTGGA,"11 upbm affinity estimate (log intensity, higher = more binding, comparable within an allelic series)"
5,AAGAGTAG,"10.8 upbm affinity estimate (log intensity, higher = more binding, comparable within an allelic series)"
6,AAGAAGTG,"11.2 upbm affinity estimate (log intensity, higher = more binding, comparable within an allelic series)"
7,AGGCACCC,"9.55 upbm affinity estimate (log intensity, higher = more binding, comparable within an allelic series)"
8,GACGCCCC,"9.56 upbm affinity estimate (log intensity, higher = more binding, comparable within an allelic series)"
9,AAGCCCCC,"9.33 upbm affinity estimate (log intensity, higher = more binding, comparable within an allelic series)"
10,CCGGACCC,"9.31 upbm affinity estimate (log intensity, higher = more binding, comparable within an allelic series)"
11,CAGCCCTG,"9.44 upbm affinity estimate (log intensity, higher = more binding, comparable within an allelic series)"
12,CCCCCATC,"9.53 upbm affinity estimate (log intensity, higher = more binding, comparable within an allelic series)"
13,GGTCTGCA,"9.86 upbm affinity estimate (log intensity, higher = more binding, comparable within an allelic series)"
14,GGTCAACC,"9.62 upbm affinity estimate (log intensity, higher = more binding, comparable within an allelic series)"
15,ATACTTTG,"10.7 upbm affinity estimate (log intensity, higher = more binding, comparable within an allelic series)"
16,CGGACGGC,"9.24 upbm affinity estimate (log intensity, higher = more binding, comparable within an allelic series)"
17,GCATGCGC,"9.48 upbm affinity estimate (log intensity, higher = more binding, comparable within an allelic series)"
18,ACAGCGGG,"9.46 upbm affinity estimate (log intensity, higher = more binding, comparable within an allelic series)"
19,GAGGCGGA,"9.49 upbm affinity estimate (log intensity, higher = more binding, comparable within an allelic series)"
